This passage reports Potency, outcome and activity change, positive = activation results from PubChem BioAssay (Tox21).

Unmarked numbers belong to inactive results. Records with an inconclusive call do not appear. Calls of active or inactive are those of the source. Unless noted, calls follow the shape of the dose curve; as a rule, active = well fitted curve in the direction sought with a large enough effect in the repeat runs; inconclusive = weak or mixed curves; inactive = no such curve, though single readings can be large; an effect the other way counts as inactive or inconclusive.

Experiment [1] has as its target Luciferin 4-monooxygenase (Photinus pyralis) (UniProt P08659). Description: qHTS assay to identify small molecule inhibitors of firefly luciferase (AID 1224835). Also: nearly all actives have a fitted effect of over 25% in size. The essentials:
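Inhibition of purified Photinus luciferase is measured by luminescence. Substrate levels (D-luciferin, ATP) sit at their KM values. Each compound is tested in a concentration series.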

Experiment [2] can be described thus: qHTS assay to identify small molecule agonists of the constitutive androstane receptor (CAR) signaling pathway - cell viability counter screen (AID 1224836). Also: nearly all actives have a fitted effect of over 45% in size. The gist of the method:
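Using CellTiter-Fluor, viability of HepG2 cells harbouring hCAR and CYP2B6-2.2kb was measured following 23 h incubation with a 15-concentration compound series plus PK11195 (0.75 uM final).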
A general note: qHTS replaces the single test concentration by a dilution series.

A short description of experiment [3]: qHTS assay to identify small molecule antagonists of the constitutive androstane receptor (CAR) signaling pathway - cell viability counter screen (AID 1224837). Also: nearly all actives have a fitted effect of over 45% in size. The essentials: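 Read-out: CellTiter-Fluor fluorescence after 23 hr at 37 C/5% CO2. Cells: HepG2 double-stable for hCAR and CYP2B6-2.2kb. Compounds tested at 15 concentrations in the presence of CITCO, final concentration 50 nM.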

Experiment [4] deals with Nuclear receptor subfamily 1 group I member 3 (Homo sapiens) (UniProt Q14994). Description: qHTS assay to identify small molecule antagonists of the constitutive androstane receptor (CAR) signaling pathway (AID 1224838).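 Also: HepG2 cells stably expressing hCAR with CYP2B6 luciferase reporter stimulated by CITCO; nearly all actives have a fitted effect of over 40% in size.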 The gist of the method: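 Read-out: ONE-Glo luciferase luminescence after 30 min at room temperature. HepG2-CYP2B6-hCAR double-stable cells, compounds in 15-point titration plus 50 nM CITCO final, 24 h at 37 C/5% CO2.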

Experiment [5] has the same target. Put plainly: qHTS assay to identify small molecule agonists of the constitutive androstane receptor (CAR) signaling pathway (AID 1224839).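 Also: HepG2 cells stably carrying human CAR and a CYP2B6 luciferase reporter; nearly all actives have a fitted effect of over 15% in size.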 The gist of the method: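 Double-stable HepG2 cells (hCAR, CYP2B6-2.2kb) seeded 4 h before compound addition. Exposure 24 h with 0.75 uM PK11195 final. Luciferase detected by ONE-Glo.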
A short description of experiment [6]: qHTS assay to identify small molecule antagonists of the estrogen related receptor signaling pathway with the pleiotropic PPARgamma coactivator (PGC) from Tox21 10K library - cell viability counter screen (AID 1224840; active = well fitted cell-killing curve with a large enough effect in the repeat runs, not every such curve was filed as active; also: nearly all actives have a fitted effect of over 40% in size). The essentials: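 Fluorescence read-out of CellTiter-Fluor viability reagent, added after cells had been exposed to compound in DMSO for 17.5 h at 37 C; 30 min development at 37 C/5% CO2. Cells: PGC/ERR line, 2,000/well.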

The target of experiment [7] is Thyrotropin receptor (Homo sapiens) (UniProt P16473). Description: qHTS assay to identify small molecule agonists of the thyroid stimulating hormone receptor (TSHR) signaling pathway (AID 1224843; calls by dose curve; also: nearly all actives have a fitted effect of over 45% in size). The gist of the method: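 A cell-based cAMP HTRF format was run in TSHR-transfected HEK293 cells, 800 per well. Treatment: 30 min, room temperature. Detection: 1 h with labelled cAMP and anti-cAMP cryptate. Concentration-response over 15 points, three replicates.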

The nature of experiment [8]: qHTS assay to identify small molecule agonists of the hypoxia (HIF-1) signaling pathway - cell viability counter screen (AID 1224844; calls by dose curve; also: nearly all actives have a fitted effect of over 50% in size). The essentials: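 CellTiter-Glo luminescence read-out, 30 min RT, taken in the same wells as the beta-lactamase HRE reporter assay; HRE-bla ME-180 cells, 0.5% dialyzed FBS, 17 hr compound treatment at 37C, 5% CO2.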
The nature of experiment [9]: qHTS assay to identify small molecule agonists of H2AX (AID 1224845; active = well fitted activation curve with a large enough effect in the signal ratio in the repeat runs, not every such curve was filed as active; the % refers to the signal ratio). The gist of the method:
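Phospho-H2AX Ser139 measured by HTRF (ex 320 nm; em 665 and 620 nm) after 24 hr antibody incubation. Compounds, 15 concentrations, 0.76% DMSO, were applied to CHO-K1 cells for 3hr at 37C before lysis.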

Experiment [10] can be described thus: qHTS assay to identify small molecule agonists of the hypoxia (HIF-1) signaling pathway (AID 1224846; active = well fitted activation curve with a large enough effect in the signal ratio in the repeat runs, not every such curve was filed as active; the % refers to the signal ratio). The gist of the method: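 Beta-lactamase FRET read-out (CCF4-AM substrate) from ME-180 cells carrying an HRE-driven bla reporter, after 17 hrs compound exposure at 37C/5% CO2. Cells were seeded at 2,000 per well in 0.5% dialyzed FBS medium and preincubated 5 hrs.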

Experiment [11] is described as follows: qHTS assay to identify small molecule agonists of H2AX - cell viability counter screen (AID 1224847; calls by dose curve; also: top concentration of the series differs between compounds; nearly all actives have a fitted effect of over 30% in size). The gist of the method: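 Quantitative HTS viability measurement: CHO-K1 wild-type cells in serum (10% FBS) medium, short 3 hr drug exposure at 37C with 0.76% DMSO, CellTiter-Glo luminescent detection.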
Experiment [12] in a line: qHTS RealTime-Glo MT Cell Viability Assay in HepG2 cells - 24 hour (AID 1224867). Also: nearly all actives have a fitted effect of over 50% in size. The essentials: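 Real-time, nonlytic viability: 600 HepG2 cells/well mixed with NanoLuc enzyme plus prosubstrate; 5 h settle, compound (DMSO) added by pintool; luminescence monitored over 40 h at 37 C.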
Experiment [13] is described as follows: qHTS RealTime-Glo MT Cell Viability Assay in HEK293 cells - 32 hour (AID 1224868). Also: top concentration of the series differs between compounds; nearly all actives have a fitted effect of over 50% in size. The essentials:
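Cells + reagent dispensed (600 cells/well, HEK293) → 5 h at 37 C/5% CO2 → 23 nL compound in DMSO pinned → 40 h at 37 C → luminescence read at 0, 8, 16, 24, 32, 40 h.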

Experiment [14] is described as follows: A CellTox Green Cytotoxicity Assay to monitor cytotoxicity in HEK293 cells - 0 hour (AID 1224869). Also: nearly all actives have a fitted effect of over 50% in size. The essentials:
(§1)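 Read-out: fluorescence of a cell-impermeant cyanine dye staining DNA of dead cells, proportional to cytotoxicity. HEK293, 600 cells/well with reagent, compound (23 nL DMSO) added after 5 h; reads at 0, 8, 16, 24, 32, 40 h.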

A short description of experiment [15]: A CellTox Green Cytotoxicity Assay to monitor cytotoxicity in HEK293 cells - 40 hour (AID 1224871). Also: nearly all actives have a fitted effect of over 45% in size. The gist of the method: as §1
Experiment [16] can be described thus: qHTS assay to identify small molecule antagonists of the estrogen related receptor signaling pathway with the pleiotropic PPARgamma coactivator (PGC) from Tox21 10K library (AID 1224841; call rule not given here). The essentials: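 Luminescence read-out (One-Glo luciferase reagent, 30 min at room temperature) from PGC/ERR cells exposed to DMSO-dissolved test compounds for 18 h at 37 C; cells, 2,000 per well, had been preincubated 6 h before compound transfer.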

Experiment [17] is described as follows: qHTS assay to identify small molecule agonists of the estrogen related receptor signaling pathway with the pleiotropic PPARgamma coactivator (PGC) from Tox21 10K library (AID 1224842). Also: nearly all actives have a fitted effect of over 15% in size. The essentials:
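Luminescence from One-Glo (30 min, room temperature) measured after PGC/ERR cells had 18 h at 37 C with pinned compound (23 nL in DMSO). Cells had been seeded at 2,000 per well and pre-incubated 6 h.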

Experiment [18] in a line: qHTS assay to identify small molecule antagonists of the estrogen related receptor (ERR) signaling pathway from Tox21 library (AID 1224848). Also: nearly all actives have a fitted effect of over 50% in size. The essentials:
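ERR cell line, 2,000 cells/well. 6 h settle, then compound (DMSO) added; 18 h at 37 C; ONE-Glo luminescence after 30 min RT.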

Experiment [19] can be described thus: qHTS assay to identify small molecule agonists of the estrogen related receptor (ERR) signaling pathway from Tox21 library (AID 1224849; calls by dose curve; also: nearly all actives have a fitted effect of over 15% in size). The note with it: ERR reporter cell line, ONE-Glo luciferase, 18 h; at 92.4 µM (top of the series) unless noted. The essentials:
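Luminescence readout (ONE-Glo, 30 min RT) after 18 h compound exposure at 37 C of NTP-supplied ERR reporter cells; cells were plated 6 h before compound addition by pin tool.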

A short description of experiment [20]: qHTS RealTime-Glo MT Cell Viability Assay in HepG2 cells - 40 hour (AID 1224870). Also: nearly all actives have a fitted effect of over 50% in size. The gist of the method: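 Real-time viability: cells seeded at 600 per well together with NanoLuc and cell-permeant prosubstrate, compounds added after 5 h incubation. Luminescence tracked at 0, 8, 16, 24, 32 and 40 h of exposure.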
% is scaled to controls: 0 for no effect and ±100 for the full control effect.

Sequence of Luciferin 4-monooxygenase (Photinus pyralis) (P08659 whole entry, looked up): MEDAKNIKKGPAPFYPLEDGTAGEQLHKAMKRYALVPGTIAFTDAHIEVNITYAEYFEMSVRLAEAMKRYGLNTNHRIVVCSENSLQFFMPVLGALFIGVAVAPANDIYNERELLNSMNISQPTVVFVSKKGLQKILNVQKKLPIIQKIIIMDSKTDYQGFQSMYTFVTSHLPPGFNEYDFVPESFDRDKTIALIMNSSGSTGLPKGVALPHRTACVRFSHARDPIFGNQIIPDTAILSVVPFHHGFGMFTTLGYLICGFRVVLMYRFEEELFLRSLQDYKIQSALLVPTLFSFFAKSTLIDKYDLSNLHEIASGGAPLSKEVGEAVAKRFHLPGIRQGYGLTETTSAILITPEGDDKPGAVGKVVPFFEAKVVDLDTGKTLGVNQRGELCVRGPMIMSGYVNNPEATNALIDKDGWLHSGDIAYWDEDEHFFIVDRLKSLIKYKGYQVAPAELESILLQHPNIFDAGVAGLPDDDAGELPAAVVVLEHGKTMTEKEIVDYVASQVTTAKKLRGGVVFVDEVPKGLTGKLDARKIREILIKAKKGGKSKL
Sequence of Nuclear receptor subfamily 1 group I member 3 (Homo sapiens) (Q14994 whole entry, looked up): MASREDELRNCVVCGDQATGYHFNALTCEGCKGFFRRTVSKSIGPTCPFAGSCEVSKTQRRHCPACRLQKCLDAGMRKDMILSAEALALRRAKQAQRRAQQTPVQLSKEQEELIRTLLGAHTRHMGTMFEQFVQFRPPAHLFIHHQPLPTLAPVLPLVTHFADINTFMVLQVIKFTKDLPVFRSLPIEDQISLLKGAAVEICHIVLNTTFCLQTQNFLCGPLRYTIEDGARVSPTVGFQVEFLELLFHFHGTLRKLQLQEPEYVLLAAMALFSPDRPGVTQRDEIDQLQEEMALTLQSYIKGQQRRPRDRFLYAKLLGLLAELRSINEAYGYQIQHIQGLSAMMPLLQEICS
Sequence of Thyrotropin receptor (Homo sapiens) (P16473 whole entry, looked up): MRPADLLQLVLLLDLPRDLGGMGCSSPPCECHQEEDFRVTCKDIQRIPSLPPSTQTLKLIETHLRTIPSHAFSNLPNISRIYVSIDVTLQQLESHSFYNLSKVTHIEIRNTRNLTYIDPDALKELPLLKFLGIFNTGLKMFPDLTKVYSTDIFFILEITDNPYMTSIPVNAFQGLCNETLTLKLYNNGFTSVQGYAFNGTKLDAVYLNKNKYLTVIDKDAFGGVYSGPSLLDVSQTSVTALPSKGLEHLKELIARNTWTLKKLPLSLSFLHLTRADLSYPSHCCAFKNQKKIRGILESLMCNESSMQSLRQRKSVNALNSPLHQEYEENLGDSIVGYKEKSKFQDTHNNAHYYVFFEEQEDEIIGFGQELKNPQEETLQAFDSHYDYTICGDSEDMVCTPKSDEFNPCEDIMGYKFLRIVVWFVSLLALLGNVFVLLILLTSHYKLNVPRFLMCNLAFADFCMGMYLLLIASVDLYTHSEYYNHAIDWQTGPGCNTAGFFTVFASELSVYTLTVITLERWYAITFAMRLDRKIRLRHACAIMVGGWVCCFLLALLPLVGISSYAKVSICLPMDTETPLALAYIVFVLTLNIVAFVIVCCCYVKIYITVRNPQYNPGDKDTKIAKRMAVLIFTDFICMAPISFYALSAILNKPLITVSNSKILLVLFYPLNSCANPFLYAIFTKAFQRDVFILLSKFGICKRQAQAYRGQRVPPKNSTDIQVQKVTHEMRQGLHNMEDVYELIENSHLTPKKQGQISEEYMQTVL

Regarding `C=CCc1cc(OC)c(O)c(C(=O)NCCO)c1`, the Potency result in experiment [1], in [2], in experiment [3], in experiment [4], in [5] and in experiment [6] was “inactive” in each case. In addition, the Potency entry in experiment [7], in experiment [8], in experiment [9], in experiment [11], in [12] and in [13] was “inactive” in each case. The Potency result in experiment [14] and in experiment [15] was “inactive” in each case. Also, in [10], the compound was called inactive.
Turning to `COc1ccccc1OCC(O)COC(N)=O` (configuration not stated), the Potency entry in experiment [1], in [2], in experiment [3], in experiment [4], in experiment [5] and in experiment [6] was “inactive” each time. The Potency result in experiment [16], in [17], in [7], in experiment [8], in experiment [9] and in [11] was “inactive” each time. For the same compound, the Potency entry in experiment [18], in experiment [12], in [13], in experiment [14] and in experiment [15] was “inactive” each time. The activity change, positive = activation in experiment [19] is 6.93% [at 42.5 µM].
`CC(C)CCCCCCc1ccc(OCCOCCO)cc1`: the Potency result in experiment [1], in experiment [2], in experiment [3], in experiment [4], in experiment [5] and in experiment [6] was “inactive” in each case. Further, the Potency result in experiment [16], in experiment [17], in [7], in [8], in [18] and in experiment [12] was “inactive” throughout. In addition, the Potency result in experiment [13], in experiment [14], in experiment [20] and in experiment [15] was “inactive” each time. The compound was classed as inactive in [10]. In addition, the activity change, positive = activation in [19] is -10.7%.
On to `CCCCN1C[C@H](O)[C@@H](O)[C@H](O)[C@H]1CO`, for which the Potency result in [1], in experiment [2], in [3], in experiment [4], in [5] and in experiment [6] was “inactive” each time. Also, the Potency entry in experiment [7], in [8], in [9], in experiment [11], in experiment [12] and in experiment [14] was “inactive” each time. Also, the Potency result in experiment [20] and in experiment [15] was “inactive” in each case.
As for `CNCCC(Oc1ccccc1OC)c1ccccc1` (configuration not stated), the Potency result in experiment [1], in [2], in experiment [3], in [4], in [5] and in [6] was “inactive” in each case. Also, the Potency entry in experiment [17], in [7], in experiment [8], in experiment [9], in experiment [18] and in [12] was “inactive” each time. Further, the Potency result in [14], in experiment [20] and in [15] was “inactive” in each case. In [19], the activity change, positive = activation is -5.63% [at 42.5 µM].
On to `Cc1ccc([N+](=O)[O-])cc1Cl`, for which the Potency entry in [1], in [2], in experiment [3], in [4], in experiment [5] and in [6] was “inactive” each time. Besides, the Potency result in experiment [16], in experiment [17], in experiment [7], in experiment [8], in experiment [9] and in [11] was “inactive” each time. Moreover, the Potency result in experiment [18], in experiment [12], in experiment [13], in experiment [14], in experiment [20] and in [15] was “inactive” each time. Besides, in [10], the result was inactive. Besides, the activity change, positive = activation in experiment [19] was 14.6% (active).
As for `CCCC1CCC(=O)O1` (configuration not stated), the Potency result in experiment [1], in experiment [2], in experiment [3], in [4], in experiment [5] and in experiment [6] was “inactive” each time. In addition, the Potency result in experiment [7], in [8], in experiment [9], in experiment [11], in experiment [12] and in experiment [13] was “inactive” throughout. Besides, the Potency entry in [14], in experiment [20] and in experiment [15] was “inactive” each time. Moreover, in [10], the compound was classed as inactive.
